Read-out in assay [1]: Eotaxin 3, CCL26 (gene 10344)
As to the kind of experiment: BSK_BF4T_Eotaxin3: BioMAP Diversity Plus: BF4T Assay for Eotaxin 3 Biomarker Activity (AID 2284258). The note with it: primary human bronchial epithelial cells with fibroblasts. In a few lines:
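Co-culture of human bronchial epithelial cells and dermal fibroblasts, exposed to chemicals for 24 h versus DMSO. Eotaxin-3 quantified by ELISA; cytotoxicity checked in parallel cultures by sulforhodamine B total-protein staining.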

Read-out in assay [2]: Monocyte Chemoattractant Protein-1 (MCP1), CCL2 (gene 6347)
As to the kind of experiment: BSK_BF4T_MCP1: BioMAP Diversity Plus: BF4T Assay for Monocyte Chemoattractant Protein-1 (MCP1) Biomarker Activity (AID 2284259). The conditions noted are these: primary human bronchial epithelial cells with fibroblasts. In outline: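 Co-culture of bronchial epithelial cells and dermal fibroblasts dosed with chemical; MCP-1 measured by ELISA 24 h later. Activity fitted in positive direction versus DMSO; cytotoxicity checked by SRB staining in parallel cultures.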

Read-out in assay [3]: Intercellular Adhesion Molecule 1 (ICAM1), ICAM1 (gene 3383)
As to the kind of experiment: BSK_BF4T_ICAM1: BioMAP Diversity Plus: BF4T Assay for Intercellular Adhesion Molecule 1 (ICAM1) Biomarker Activity (AID 2284260). The conditions noted are these: primary human bronchial epithelial cells with fibroblasts. In outline:
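Co-culture of human bronchial epithelial cells and dermal fibroblasts exposed 24 h to chemical; cell-surface ICAM-1 quantified by ELISA. Parallel SRB total-protein staining assessed cytotoxicity; activity fitted relative to DMSO.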

Read-out in assay [4]: Interleukin-8 (IL8), CXCL8 (gene 3576)
Briefly: BSK_MyoF_IL8: BioMAP Diversity Plus: MyoF Assay for Interleukin-8 (IL8) Biomarker Activity (AID 2284261). The conditions noted are these: primary human lung fibroblasts. In outline:
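IL-8 quantified by ELISA after 24 h compound exposure of primary human lung fibroblasts. SRB staining of parallel cultures flagged cytotoxicity; DMSO served as baseline.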

Read-out in assay [5]: CD90, THY1 (gene 7070)
Briefly: BSK_BF4T_CD90: BioMAP Diversity Plus: BF4T Assay for CD90 Biomarker Activity (AID 2284262). The conditions noted are these: primary human bronchial epithelial cells with fibroblasts. In outline:
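Co-culture of human bronchial epithelial cells and dermal fibroblasts, 24 h compound exposure. Cell-surface CD90 measured by ELISA relative to DMSO; parallel SRB total-protein staining for cytotoxicity.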

Read-out in assay [6]: Interleukin-8 (IL8), CXCL8 (gene 3576)
As to the kind of experiment: BSK_BF4T_IL8: BioMAP Diversity Plus: BF4T Assay for Interleukin-8 (IL8) Biomarker Activity (AID 2284263). The note with it: primary human bronchial epithelial cells with fibroblasts. In a few lines: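 Human bronchial epithelial cells with dermal fibroblasts co-culture; IL-8 measured by ELISA 24 hours after dosing, fitted vs DMSO. Cytotoxicity tracked in parallel cultures by SRB total-protein staining.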

Read-out in assay [7]: Interleukin-1 alpha (IL1a), IL1A (gene 3552)
Briefly: BSK_BF4T_IL1a: BioMAP Diversity Plus: BF4T Assay for Interleukin-1 alpha (IL1a) Biomarker Activity (AID 2284264). The conditions noted are these: primary human bronchial epithelial cells with fibroblasts. In outline: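 Human bronchial epithelial cells co-cultured with dermal fibroblasts, dosed and read at 24 h. Secreted/surface IL-1α quantified by ELISA; gain-of-signal fitted relative to DMSO baseline. Parallel SRB total-protein staining tracked cytotoxicity.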

Read-out in assay [8]: Decorin, DCN (gene 1634)
Briefly: BSK_MyoF_Decorin: BioMAP Diversity Plus: MyoF Assay for Decorin Biomarker Activity (AID 2284265). The note with it: primary human lung fibroblasts. In a few lines:
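Decorin protein was quantified by ELISA 24 h after chemical addition to primary human lung fibroblasts and analysed as increase over DMSO. Cytotoxicity was tracked in parallel cultures by SRB total-protein staining read at 560 nm.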

Read-out in assay [9]: KRT18 (gene 3875)
As to the kind of experiment: BSK_BF4T_Keratin818: BioMAP Diversity Plus: BF4T Assay for Keratin 818 Biomarker Activity (AID 2284266). The note with it: primary human bronchial epithelial cells with fibroblasts. In outline:
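Co-culture of human bronchial epithelial cells and dermal fibroblasts, chemical exposure 24 h. Keratin 8/18 measured by ELISA; positive-direction fit vs DMSO. SRB total protein run in parallel cultures for cytotoxicity.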

Activity calls are given as the source filed them. How the source made its calls: active means hit-call score of the fitted dose curve at least 0.9, where 1 is the maximum; inactive means score below 0.9.

With `FC(F)(F)C(F)(F)CNCC(F)(F)C(F)(F)F`, the outcome in [1], in assay [2], in assay [3], in assay [4], in [5] and in assay [6] was inactive. Moreover, the result in [7], in assay [8] and in assay [9] was inactive.

`O=C(CC(=O)C(F)(F)C(F)(F)F)C(F)(F)F`: the outcome in assay [1], in assay [2], in [3], in assay [4], in [5] and in [6] was inactive. For the same compound, the outcome in assay [7], in [8] and in [9] was inactive.

`FC(F)(F)C(F)(F)C(F)(F)N(C(F)(F)C(F)(F)C(F)(F)F)C(F)(F)C(F)(F)C(F)(F)F`: the outcome in assay [1], in assay [2], in assay [3], in assay [4], in [5] and in assay [6] was inactive. Also, the result in [7], in [8] and in assay [9] was inactive.

Consider `C#C[C@]1(O)CC[C@H]2[C@@H]3CCc4cc(OC)ccc4[C@H]3CC[C@@]21C`, for which the result in assay [4] and in assay [8] was inactive.

On to `CS(C)(=O)=O`, for which the result in [4] and in assay [8] was inactive.

As to `O=C(O)C(F)(F)C(F)(F)C(F)(F)C(F)(F)F`, the outcome in assay [1], in assay [2], in assay [3], in [4], in assay [5] and in [6] was inactive. Moreover, the outcome in [7], in assay [8] and in assay [9] was inactive.

Consider `O=C(O)C(F)(F)C(F)(F)C(F)(F)C(F)(F)C(F)(F)C(F)(F)C(F)(F)C(F)(F)C(F)(F)C(F)(F)C(F)(F)C(F)(F)C(F)(F)F`, for which the result in [1], in assay [2], in assay [3], in [4], in assay [5] and in [6] was inactive. In addition, the result in assay [7], in assay [8] and in [9] was inactive.

Take `O=S(=O)(OCC(F)F)C(F)(F)F`: the outcome in assay [1], in assay [2], in assay [3], in assay [4], in assay [5] and in [6] was inactive. Further, the outcome in assay [7], in [8] and in assay [9] was inactive.

As to `CCc1ccc(C(c2ccc(CC)cc2)C(Cl)Cl)cc1`, the concentration at half-maximal activity (AC50) in assay [4] is 7.95 µM (active). The result in assay [8] was inactive.

Take `OCC(F)(F)C(F)(F)C(F)(F)C(F)(F)C(F)(F)C(F)F`: the outcome in [1], in assay [2], in assay [3], in assay [4], in assay [5] and in assay [6] was inactive. The outcome in assay [7], in assay [8] and in assay [9] was inactive.

For the compound `CCCCNc1ccccc1`, the result in [4] and in assay [8] was inactive.

For the compound `CCc1c(Br)c(Br)c(Br)c(Br)c1Br`, the result in assay [4] and in [8] was inactive.

Turning to `O=P(O)(O)OCCC(F)(F)C(F)(F)C(F)(F)C(F)(F)C(F)(F)C(F)(F)F`, the outcome in assay [1], in assay [2], in assay [3], in assay [4], in assay [5] and in assay [6] was inactive. For the same compound, the outcome in assay [7], in assay [8] and in [9] was inactive.

Take `CCCCCCC(C)OC(=O)CCCCC(=O)OC(C)CCCCCC` (stereo not given): the result in assay [4] and in assay [8] was inactive.

Regarding `FC1CC(F)(F)C(F)(F)C1(F)F` (stereo not given), the result in assay [1], in assay [2], in [3], in [4], in assay [5] and in assay [6] was inactive. The outcome in [7], in [8] and in [9] was inactive.

For `CC(CCl)OP(=O)(OC(C)CCl)OC(C)CCl` (stereo not given), the result in assay [4] and in assay [8] was inactive.

By AC50 is commonly meant the concentration giving half of the maximal activity seen.
